According to PubChem BioAssay (Tox21):
Inconclusive results are not listed. Active and inactive are the calls of the source. Unless noted, calls come from the whole dose curve; as a rule, active = well fitted curve in the direction sought with a large enough effect in the repeat runs; inconclusive = weak or mixed curves; inactive = no such curve, though single readings can be large; an effect the other way counts as inactive or inconclusive.

Assays:
[1] = qHTS assay to identify small molecule antagonists of the estrogen related receptor (ERR) signaling pathway from Tox21 library - cell viability counter screen (AID 1224834); note: nearly all actives have a fitted effect of over 30% in size; note: potency is the fitted concentration of half-maximal effect
Procedure, shortened: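 ERR reporter cells were plated 6 h before compound addition, then exposed to test compounds in DMSO for 17.5 h at 37 C. Viability was read as CellTiter-Fluor fluorescence after a 30-minute incubation at 37 C.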

[2] = biological target: Luciferin 4-monooxygenase (Photinus pyralis) (UniProt P08659); assay: qHTS assay to identify small molecule inhibitors of firefly luciferase (AID 1224835); note: nearly all actives have a fitted effect of over 25% in size; note: potency is the fitted concentration of half-maximal effect; for activity change, negative = inhibition: series mostly up to about 120 µM
Chain of Luciferin 4-monooxygenase (Photinus pyralis) (P08659 whole entry, looked up): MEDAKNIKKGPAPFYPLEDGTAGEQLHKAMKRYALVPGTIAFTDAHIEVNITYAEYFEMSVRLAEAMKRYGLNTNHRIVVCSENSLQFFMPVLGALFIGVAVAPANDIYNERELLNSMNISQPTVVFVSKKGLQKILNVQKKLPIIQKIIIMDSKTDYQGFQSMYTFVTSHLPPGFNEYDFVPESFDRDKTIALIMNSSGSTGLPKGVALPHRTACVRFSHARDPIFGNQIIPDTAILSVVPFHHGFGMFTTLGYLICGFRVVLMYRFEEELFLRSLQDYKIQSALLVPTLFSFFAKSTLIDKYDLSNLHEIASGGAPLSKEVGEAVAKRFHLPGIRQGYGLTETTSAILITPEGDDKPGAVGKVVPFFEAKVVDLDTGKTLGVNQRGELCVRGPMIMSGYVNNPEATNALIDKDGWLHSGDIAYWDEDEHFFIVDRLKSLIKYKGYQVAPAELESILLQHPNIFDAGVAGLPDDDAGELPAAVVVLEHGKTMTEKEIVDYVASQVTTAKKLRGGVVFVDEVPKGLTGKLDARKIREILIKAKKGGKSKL
Procedure, shortened: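 Inhibition of purified Photinus luciferase is measured by luminescence. Substrate levels (D-luciferin, ATP) sit at their KM values. Each compound is tested in a concentration series.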

[3] = qHTS assay to identify small molecule agonists of the constitutive androstane receptor (CAR) signaling pathway - cell viability counter screen (AID 1224836); note: nearly all actives have a fitted effect of over 45% in size; note: potency is the fitted concentration of half-maximal effect; for viability change, negative = cytotoxic: series mostly up to about 92 µM
Procedure, shortened: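 Compound titrations (15 concentrations) went onto HepG2-CYP2B6-hCAR cells 4 h after seeding, alongside PK11195 at a final 0.75 uM; a 23 h, 37 C/5% CO2 incubation preceded CellTiter-Fluor viability measurement.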

[4] = qHTS assay to identify small molecule antagonists of the constitutive androstane receptor (CAR) signaling pathway - cell viability counter screen (AID 1224837); note: series mostly up to about 92 µM; nearly all actives have a fitted effect of over 45% in size
Procedure, shortened: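 HepG2 cells stably expressing hCAR and a CYP2B6-2.2kb reporter were plated and pre-incubated 4 hr at 37 C/5% CO2, then given compounds at 15 concentrations plus 50 nM CITCO (final). After 23 hr, viability was read by CellTiter-Fluor fluorescence.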

[5] = qHTS assay to identify small molecule antagonists of the estrogen related receptor signaling pathway with the pleiotropic PPARgamma coactivator (PGC) from Tox21 10K library - cell viability counter screen (AID 1224840; active = well fitted cell-killing curve with a large enough effect in the repeat runs, not every such curve was filed as active; note: nearly all actives have a fitted effect of over 40% in size; note: potency is the fitted concentration of half-maximal effect)
Procedure, shortened: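 PGC/ERR cells were seeded at 2,000 cells/well and left 6 hours at 37 C/5% CO2 before pin-tool addition of compounds in DMSO. After 17.5 hours at 37 C, CellTiter-Fluor was added and fluorescence read 30 minutes later.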

[6] = biological target: Thyrotropin receptor (Homo sapiens) (UniProt P16473); assay: qHTS assay to identify small molecule agonists of the thyroid stimulating hormone receptor (TSHR) signaling pathway (AID 1224843; calls by dose curve; note: nearly all actives have a fitted effect of over 45% in size)
Chain of Thyrotropin receptor (Homo sapiens) (P16473 whole entry, looked up): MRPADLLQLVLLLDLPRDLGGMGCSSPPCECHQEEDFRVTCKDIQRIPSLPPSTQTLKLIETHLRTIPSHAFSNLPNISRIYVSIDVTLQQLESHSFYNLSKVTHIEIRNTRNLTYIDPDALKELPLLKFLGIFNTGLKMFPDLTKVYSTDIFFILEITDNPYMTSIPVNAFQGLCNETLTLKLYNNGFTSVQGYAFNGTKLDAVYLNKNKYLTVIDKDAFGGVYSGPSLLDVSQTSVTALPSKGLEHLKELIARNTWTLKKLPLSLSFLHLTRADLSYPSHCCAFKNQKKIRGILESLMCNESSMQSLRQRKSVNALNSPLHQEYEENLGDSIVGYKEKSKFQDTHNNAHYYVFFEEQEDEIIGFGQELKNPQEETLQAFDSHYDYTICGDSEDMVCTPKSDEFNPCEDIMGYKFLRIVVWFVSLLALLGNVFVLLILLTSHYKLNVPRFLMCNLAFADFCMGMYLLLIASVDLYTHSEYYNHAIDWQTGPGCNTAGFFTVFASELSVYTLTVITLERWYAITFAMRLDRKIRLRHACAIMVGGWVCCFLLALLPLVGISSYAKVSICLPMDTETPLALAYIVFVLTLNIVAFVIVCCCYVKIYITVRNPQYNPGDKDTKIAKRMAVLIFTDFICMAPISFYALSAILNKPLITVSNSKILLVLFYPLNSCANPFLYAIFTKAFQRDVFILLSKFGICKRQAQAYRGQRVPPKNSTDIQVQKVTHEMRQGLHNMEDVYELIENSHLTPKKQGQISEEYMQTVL
Procedure, shortened: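 Screening of the Tox21 10K collection used HEK293 cells engineered with TSHR at 800 cells per well. After a 30-min room-temperature compound exposure, HTRF cAMP reagents were added and fluorescence recorded 1 h later.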

[7] = qHTS assay to identify small molecule agonists of the hypoxia (HIF-1) signaling pathway - cell viability counter screen (AID 1224844; calls by dose curve; note: nearly all actives have a fitted effect of over 50% in size; note: potency is the fitted concentration of half-maximal effect)
Procedure, shortened: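 HRE-bla ME-180 cells in medium with 0.5% dialyzed FBS were preincubated 5 hrs at 37C, exposed to compounds for 17 hrs, then viability was read as CellTiter-Glo luminescence after 30 min at room temperature, in the reporter wells.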

[8] = qHTS assay to identify small molecule agonists of H2AX (AID 1224845; active = well fitted activation curve with a large enough effect in the signal ratio in the repeat runs, not every such curve was filed as active; the % refers to the signal ratio; note: potency is the fitted concentration of half-maximal effect)
Procedure, shortened: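 Phospho-H2AX Ser139 measured by HTRF (ex 320 nm; em 665 and 620 nm) after 24 hr antibody incubation. Compounds, 15 concentrations, 0.76% DMSO, were applied to CHO-K1 cells for 3hr at 37C before lysis.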

[9] = qHTS assay to identify small molecule agonists of the hypoxia (HIF-1) signaling pathway (AID 1224846; active = well fitted activation curve with a large enough effect in the signal ratio in the repeat runs, not every such curve was filed as active; the % refers to the signal ratio)
Procedure, shortened: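 HRE-bla ME-180 cells (beta-lactamase reporter under hypoxia response element) were plated at 2,000 cells/well in medium with 0.5% dialyzed FBS, rested 5 hrs, then given compounds in DMSO for 17 hrs at 37C, 5% CO2. Reporter induction was read with CCF4-AM FRET substrate.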

[10] = biological target: Nuclear receptor subfamily 1 group I member 3 (Homo sapiens) (UniProt Q14994); assay: qHTS assay to identify small molecule antagonists of the constitutive androstane receptor (CAR) signaling pathway (AID 1224838); note: nearly all actives have a fitted effect of over 40% in size
Chain of Nuclear receptor subfamily 1 group I member 3 (Homo sapiens) (Q14994 whole entry, looked up): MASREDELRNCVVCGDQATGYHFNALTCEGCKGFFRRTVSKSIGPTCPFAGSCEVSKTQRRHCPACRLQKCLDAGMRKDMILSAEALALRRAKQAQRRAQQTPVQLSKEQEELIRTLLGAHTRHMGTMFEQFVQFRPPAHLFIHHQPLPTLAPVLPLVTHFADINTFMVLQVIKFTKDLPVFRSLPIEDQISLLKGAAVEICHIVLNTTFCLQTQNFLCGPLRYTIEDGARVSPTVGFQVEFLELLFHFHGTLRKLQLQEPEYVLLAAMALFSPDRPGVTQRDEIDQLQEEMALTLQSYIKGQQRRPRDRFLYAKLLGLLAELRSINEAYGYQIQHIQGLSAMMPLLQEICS
Procedure, shortened: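 HepG2 cells stably co-transfected with hCAR and a CYP2B6-2.2kb luciferase reporter were seeded 4 h before compound addition at 15 concentrations. Cells were stimulated with 50 nM CITCO (final) for 24 h at 37 C; luciferase luminescence was then read.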

[11] = qHTS assay to identify small molecule agonists of the estrogen related receptor signaling pathway with the pleiotropic PPARgamma coactivator (PGC) from Tox21 10K library (AID 1224842); note: nearly all actives have a fitted effect of over 15% in size
Procedure, shortened: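 Luminescence from One-Glo (30 min, room temperature) measured after PGC/ERR cells had 18 h at 37 C with pinned compound (23 nL in DMSO). Cells had been seeded at 2,000 per well and pre-incubated 6 h.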

[12] = biological target: Nuclear receptor subfamily 1 group I member 3 (Homo sapiens) (UniProt Q14994); assay: qHTS assay to identify small molecule agonists of the constitutive androstane receptor (CAR) signaling pathway (AID 1224839); note: nearly all actives have a fitted effect of over 15% in size; note: potency is the fitted concentration of half-maximal effect;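 for activation: HepG2 cells stably carrying human CAR and a CYP2B6 luciferase reporter; series mostly up to about 92 µM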
Procedure, shortened: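 In this screen, CAR-driven CYP2B6 promoter activity is measured by luminescence in HepG2-CYP2B6-hCAR cells after 24 h with test compounds and 0.75 uM PK11195 (final concentration).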

[13] = qHTS assay to identify small molecule antagonists of the estrogen related receptor signaling pathway with the pleiotropic PPARgamma coactivator (PGC) from Tox21 10K library (AID 1224841; call rule not given here; note: series mostly up to about 92 µM; actives are mostly falling curves and most rising ones were filed inactive; nearly all actives have a fitted effect of over 50% in size)
Procedure, shortened: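 PGC/ERR reporter cells were seeded at 2,000 cells/well and held 6 hours at 37 C/5% CO2 before pin-tool addition of compounds in DMSO. After 18 hours at 37 C, One-Glo was added and luminescence read after 30 minutes at room temperature.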
% is set by controls: 0 for no effect and ±100 for the full control effect.

CN1CCN(C)CC1
inactive: Potency [1] | Potency [2] | Potency [3] | Potency [4] | Potency [5] | Potency [6] | Potency [7] | Potency [8] | Potency [9]

CCc1c(C)cc(N)c(CC)c1N
inactive: Potency [1] | Potency [2] | Potency [3] | Potency [10] | Potency [5] | Potency [11] | Potency [6] | Potency [7] | Potency [8] | Potency [9]

O=C(Cl)c1ccc(Cl)cc1Cl
active: Potency [2] 25.2 µM | Potency [8] 101 µM
inactive: Potency [1] | Potency [3] | Potency [4] | Potency [10] | Potency [12] | Potency [5] | Potency [7]

CSc1nnc(C(C)(C)C)c(=O)[nH]1
inactive: Potency [1] | Potency [2] | Potency [3] | Potency [4] | Potency [10] | Potency [12] | Potency [5] | Potency [7] | Potency [8]

O=C(O)C[C@H](O)C[C@H](O)/C=C/c1c(C2CC2)nc2ccccc2c1-c1ccc(F)cc1
inactive: viability change, negative = cytotoxic [1] 0.576% [at 19 µM] | activity change, negative = inhibition [2] 5.31% [at 23.6 µM] | viability change, negative = cytotoxic [3] -13.2% [at 19 µM] | activity, negative = inhibition [10] -27.1% [at 19 µM] | activation [12] -6.78% [at 19 µM] | viability change, negative = cytotoxic [5] -0.117% [at 19 µM] | activity, negative = inhibition [13] 10.6% [at 19 µM] | activation [11] -0.0293% [at 19 µM] | activation [6] -24.9% [at 19 µM] | activity change, negative = cytotoxicity [7] -17.5% [at 15.8 µM] | activation (H2AX phosphorylation) [8] -2.12% [at 31.6 µM] | activation [9] 0.144% [at 15.8 µM]

Cc1cc(C)c(O)c(C(C)(C)C)c1
inactive: Potency [1] | Potency [2] | Potency [3] | Potency [4] | Potency [10] | Potency [12] | Potency [11] | Potency [7] | Potency [8] | Potency [9]

COc1ccc(OC)c(N=Nc2c(O)ccc3ccccc23)c1
inactive: Potency [10] | Potency [6] | Potency [8]
active: Potency [1] 24.3 µM | Potency [2] 6.33 µM | Potency [3] 30.6 µM | Potency [12] 12.2 µM | Potency [7] 38.9 µM

O=c1cc[nH]cc1
inactive: Potency [1] | Potency [2] | Potency [3] | Potency [4] | Potency [10] | Potency [12] | Potency [5] | Potency [6] | Potency [7] | Potency [8]

CC1CCC(C(C)(C)O)CC1 (centres undefined)
inactive: Potency [1] | Potency [2] | Potency [3] | Potency [10] | Potency [12] | Potency [5] | Potency [7] | Potency [8]

[Cl][Sc]([Cl])[Cl]
active: Potency [2] 28.3 µM
inactive: Potency [1] | Potency [3] | Potency [4] | Potency [10] | Potency [12] | Potency [5] | Potency [11] | Potency [6] | Potency [7] | Potency [8]

COc1cccc(-c2ccc(/C=C\CN3CCCCCC3)cc2Cl)c1
active: Potency [5] 54.2 µM
inactive: Potency [1] | Potency [2] | Potency [3] | Potency [10] | Potency [12] | Potency [13] | Potency [11]
